Data as given in PubChem BioAssay (NCATS).
Results filed as inconclusive are left out. A call without a number means that no potency is given here. Active and inactive are the calls of the source. Calls follow the shape of the dose curve; as a rule, active = well fitted inhibition curve with a large enough effect; inconclusive = small, poorly fitted or top-dose-only effect; inactive = flat fitted curve, though single readings scatter.

system: ECU; assay: qHTS profiling for inhibitors of Plasmodium falciparum proliferation (AID 504749); also: nearly all actives have a fitted effect of over 60% in size; settings: P. falciparum in erythrocytes, SYBR Green DNA, 72 h; series mostly up to 28.7 µM
Procedure, shortened: (§1)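 Readout was DNA-dye fluorescence from lysed cultures, ex 485/em 535 nm. Parasitized red cells had grown 72 h with compound; data scaled between 0.29 uM artemisinin and DMSO wells and corrected using vehicle-only plates.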
Potency is read from the fitted curve at half-maximal effect.

Row | Structure (SMILES) | Potency
1 | CCCCC(CC)COS(=O)(=O)O (stereo not given) | inactive
2 | CC1(O)CCC(C(C)(C)O)CC1 (stereo not given) | inactive
3 | CCCCCCOC(=O)c1cccnc1 | inactive
4 | FC(F)(F)COCC(F)(F)F | inactive
5 | CCCCCCCCCCCC(=O)N(CCO)CCO | inactive
6 | O=P(O)(O)OC[C@H]1O[C@](O)(COP(=O)(O)O)[C@@H](O)[C@@H]1O | inactive
7 | COc1cc(S(C)=O)ccc1-c1nc2ncccc2[nH]1 (stereo not given) | inactive
8 | O=c1[nH]c(=O)n([C@H]2C[C@H](O)[C@@H](CO)O2)cc1/C=C/Br | inactive
9 | CC(=O)[C@H]1CC[C@H]2[C@@H]3C=CC4=CC(=O)CC[C@@]4(C)[C@H]3CC[C@]12C | inactive
10 | NC(N)=O | inactive
11 | CCC(C(=O)NC(N)=O)c1ccccc1 (stereo not given) | inactive
12 | CC(CCc1ccc(O)cc1)NCC(O)c1ccc(O)cc1 (stereo not given) | inactive
13 | Nc1nccs1 | inactive
14 | NC(=S)NS(=O)(=O)c1ccc(N)cc1 | inactive
15 | O=C(OCc1ccccc1)c1ccc(O)cc1 | inactive
16 | CC1C(=O)CC2C3(C)CCC2(C(C)C(=O)O)C(=O)C13 (stereo not given) | inactive
17 | O=C(NNCS(=O)(=O)O)c1ccncc1 | inactive
18 | CC(=O)Nc1ccc(OC(C)=O)cc1 | inactive
19 | CC/C(=C(/CC)c1ccc(OP(=O)(O)O)cc1)c1ccc(OP(=O)(O)O)cc1 | inactive
20 | OC[C@H]1O[C@@](CO)(O[C@H]2O[C@H](CO)[C@@H](O)[C@H](O)[C@H]2O)[C@@H](O)[C@@H]1O | inactive

Row | Structure (SMILES) | Potency
21 | [O-][N+](=Nc1ccccc1)c1ccccc1 | inactive
22 | NC(=O)[C@H]1O[C@@H](O)[C@H](O)[C@@H](O)[C@@H]1O | inactive
23 | CC(C)CCC[C@@H](C)[C@H]1CC[C@H]2[C@@H]3CC[C@@H]4C[C@H](O)CC[C@]4(C)[C@H]3CC[C@]12C | inactive
24 | ClC(Cl)Cl | inactive
25 | FC(F)(F)C(F)(F)C(F)(F)C(F)(F)C(F)(F)F | inactive
26 | CC(CC=O)CCCC(C)(C)O (stereo not given) | inactive
27 | CC(C)[C@H](N)C(=O)OCC(CO)OCn1cnc2c(=O)[nH]c(N)nc21 (stereo not given in full) | inactive
28 | CC(C)CCC[C@@H](C)[C@H]1CC[C@H]2[C@@H]3CC=C4C[C@@H](O)CC[C@]4(C)[C@H]3CC[C@]12C | inactive
29 | CC(C)c1ncc([N+](=O)[O-])n1C | inactive
30 | CCCc1ccc(C(=O)O)cc1 | inactive
31 | C=CC(=O)O | inactive
32 | COC(=O)CC[C@H](N)C(=O)O | inactive
33 | CN1C(=O)C[C@@H](C(=O)N[C@@H](Cc2cnc[nH]2)C(=O)N2CCC[C@H]2C(N)=O)NC1=O | inactive
34 | Cc1ncc(C[n+]2csc(CCOP(=O)(O)O)c2C)c(N)n1 | inactive
35 | O=C(O)COc1ccccc1/C=N/NC(=O)c1ccncc1 | inactive
36 | O=C(/C=C/c1cccc(F)c1)NC1CC1 | inactive
37 | CC(C)(Oc1ccc(C2CCCc3ccccc32)cc1)C(=O)O (stereo not given) | inactive
38 | O=C(O)[C@H]1C(=CCO)O[C@H]2CC(=O)N12 | inactive
39 | CN=C1C=CC(=C(c2ccc(N(C)C)cc2)c2ccc(N(C)C)cc2)C=C1 | 0.891 µM (active)
40 | CO | inactive

system: FAB9; assay: as above; settings: P. falciparum in erythrocytes, SYBR Green DNA, 72 h; series mostly up to 28.7 µM
Procedure, shortened: as §1

Row | Structure (SMILES) | Potency
41 | CCCCC(CC)COS(=O)(=O)O (stereo not given) | inactive
42 | CC1(O)CCC(C(C)(C)O)CC1 (stereo not given) | inactive
43 | CCCCCCOC(=O)c1cccnc1 | inactive
44 | FC(F)(F)COCC(F)(F)F | inactive
45 | CCCCCCCCCCCC(=O)N(CCO)CCO | inactive
46 | O=P(O)(O)OC[C@H]1O[C@](O)(COP(=O)(O)O)[C@@H](O)[C@@H]1O | inactive
47 | COc1cc(S(C)=O)ccc1-c1nc2ncccc2[nH]1 (stereo not given) | inactive
48 | O=c1[nH]c(=O)n([C@H]2C[C@H](O)[C@@H](CO)O2)cc1/C=C/Br | inactive
49 | CC(=O)[C@H]1CC[C@H]2[C@@H]3C=CC4=CC(=O)CC[C@@]4(C)[C@H]3CC[C@]12C | inactive
50 | NC(N)=O | inactive
51 | CCC(C(=O)NC(N)=O)c1ccccc1 (stereo not given) | inactive
52 | CC(CCc1ccc(O)cc1)NCC(O)c1ccc(O)cc1 (stereo not given) | inactive
53 | Nc1nccs1 | inactive
54 | NC(=S)NS(=O)(=O)c1ccc(N)cc1 | inactive
55 | O=C(OCc1ccccc1)c1ccc(O)cc1 | inactive
56 | CC1C(=O)CC2C3(C)CCC2(C(C)C(=O)O)C(=O)C13 (stereo not given) | inactive
57 | O=C(NNCS(=O)(=O)O)c1ccncc1 | inactive
58 | CC(=O)Nc1ccc(OC(C)=O)cc1 | inactive
59 | CC/C(=C(/CC)c1ccc(OP(=O)(O)O)cc1)c1ccc(OP(=O)(O)O)cc1 | inactive
60 | OC[C@H]1O[C@@](CO)(O[C@H]2O[C@H](CO)[C@@H](O)[C@H](O)[C@H]2O)[C@@H](O)[C@@H]1O | inactive

Row | Structure (SMILES) | Potency
61 | [O-][N+](=Nc1ccccc1)c1ccccc1 | inactive
62 | NC(=O)[C@H]1O[C@@H](O)[C@H](O)[C@@H](O)[C@@H]1O | inactive
63 | CC(C)CCC[C@@H](C)[C@H]1CC[C@H]2[C@@H]3CC[C@@H]4C[C@H](O)CC[C@]4(C)[C@H]3CC[C@]12C | inactive
64 | ClC(Cl)Cl | inactive
65 | FC(F)(F)C(F)(F)C(F)(F)C(F)(F)C(F)(F)F | inactive
66 | CC(CC=O)CCCC(C)(C)O (stereo not given) | inactive
67 | CC(C)[C@H](N)C(=O)OCC(CO)OCn1cnc2c(=O)[nH]c(N)nc21 (stereo not given in full) | inactive
68 | CC(C)CCC[C@@H](C)[C@H]1CC[C@H]2[C@@H]3CC=C4C[C@@H](O)CC[C@]4(C)[C@H]3CC[C@]12C | inactive
69 | CC(C)c1ncc([N+](=O)[O-])n1C | inactive
70 | CCCc1ccc(C(=O)O)cc1 | inactive
71 | C=CC(=O)O | inactive
72 | COC(=O)CC[C@H](N)C(=O)O | inactive
73 | CN1C(=O)C[C@@H](C(=O)N[C@@H](Cc2cnc[nH]2)C(=O)N2CCC[C@H]2C(N)=O)NC1=O | inactive
74 | Cc1ncc(C[n+]2csc(CCOP(=O)(O)O)c2C)c(N)n1 | inactive
75 | O=C(O)COc1ccccc1/C=N/NC(=O)c1ccncc1 | inactive
76 | O=C(/C=C/c1cccc(F)c1)NC1CC1 | inactive
77 | CC(C)(Oc1ccc(C2CCCc3ccccc32)cc1)C(=O)O (stereo not given) | inactive
78 | O=C(O)[C@H]1C(=CCO)O[C@H]2CC(=O)N12 | inactive
79 | CN=C1C=CC(=C(c2ccc(N(C)C)cc2)c2ccc(N(C)C)cc2)C=C1 | 1.12 µM (active)
80 | CO | inactive
